Screens: PubChem, PCMD
CatB inh: inhibitors of human cathepsin B. purified cathepsin B, fluorogenic substrate, fluorescence. inhibition, %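 (tested at 10 µM)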. 0.1% of 63,000 active. AID 453; in the data active = inhibition above about 21%;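 also: 0% = enzyme with no compound and 100% = no enzyme blank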
CatB mixtures: inhibitors of human cathepsin B in compound mixtures; P07858; 0.06% of 62,000 active; Purified cathepsin B, AMC dipeptide fluorescence; AID 488; inhibition, %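 (ten-compound pools at 5 µM per compound and 50 µM total)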; in the data active = inhibition above about 22%, passing the limit was not always enough;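 also: 0% = enzyme without compound and 100% = no enzyme blank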
C1s block: blocks human complement C1s protease activity; purified C1s, fluorogenic AMC substrate, pooled mixtures; mean inhibition % of two 10-compound mixtures (hits give high values), % at 5 µM (by protocol); 0.16% of 62,000 active; AID 538;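 active = inhibition above 20% in each of the two 10-compound mixture wells holding the compound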;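 also: 0% = enzyme wells lacking compound mixture and 100% = no-enzyme blank wells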
CatS block: blocks human cathepsin S protease activity | P25774 | recombinant cathepsin S, AMC dipeptide fluorescence, pooled mixtures | inhibition, %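 (tested at 5 µM per compound within 10-compound mixtures)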 | 0.06% of 62,000 active | AID 501; in the data active = inhibition above about 32%, passing the limit was not always enough;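 also: 0% = enzyme without compound and 100% = blank without enzyme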
Target sequence (P25774 115-331 limits assumed): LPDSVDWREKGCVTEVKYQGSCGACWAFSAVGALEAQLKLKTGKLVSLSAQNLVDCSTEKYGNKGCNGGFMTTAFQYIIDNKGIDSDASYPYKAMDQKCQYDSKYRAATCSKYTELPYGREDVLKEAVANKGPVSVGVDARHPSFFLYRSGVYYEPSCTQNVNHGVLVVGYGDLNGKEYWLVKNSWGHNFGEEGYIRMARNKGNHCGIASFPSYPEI
Cathepsin G inh: blocks human cathepsin G enzyme activity; P08311; purified enzyme, AMC-tetrapeptide fluorescence, pooled mixtures; inhibition, % at 5 µM (by protocol); 0.2% of 62,000 active;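 active = inhibition above 20% in each of the two mixture wells holding the compound; inactive = inhibition of 20% or less in either well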;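 also: 0% = enzyme control without mixture and 100% = blank lacking enzyme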
Target sequence (P08311 21-244 limits assumed): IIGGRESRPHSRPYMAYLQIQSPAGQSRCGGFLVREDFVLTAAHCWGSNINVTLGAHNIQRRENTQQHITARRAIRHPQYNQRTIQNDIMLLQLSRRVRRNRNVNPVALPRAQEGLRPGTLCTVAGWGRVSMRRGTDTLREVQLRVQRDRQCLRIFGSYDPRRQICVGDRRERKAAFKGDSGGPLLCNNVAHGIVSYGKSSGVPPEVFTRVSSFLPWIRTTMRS
CatL inh: inhibitors of human cathepsin L. inhibition, %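 (tested at 10 µM)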. purified cathepsin L, fluorogenic substrate, fluorescence. 0.17% of 58,000 active. P07711; in the data active = inhibition above about 45%;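 also: 0% = enzyme with no compound and 100% = no enzyme blank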
* marks the source's active call; other numbers are inactive results; · = no result given. This is a sample that favours compounds with a hit; in the whole collection about 0.58% have one here.

SMILES	CatB inh	CatB mixtures	C1s block	CatS block	Cathepsin G inh	CatL inh
COc1ccc(CCNC(=O)Cn2c(-c3nonc3N)nc3ccccc32)cc1OC	14.1	12.4	9.4	-6.6	10.5	10.2
O=C1CN(C(=O)CN2CCCC2)C(c2ccccc2)c2cc(Br)ccc2N1 (configuration not stated)	0.2	-10.3	-47.0	4.8	2.0	2.0
CCCCOc1ccccc1NC(=O)Cn1c(-c2nonc2N)nc2ccccc21	53.7*	-3.2	-163.2	-6.6	-13.9	60.0*
O=C(C1CCN(S(=O)(=O)c2cccc3cccnc23)CC1)N1CCN(Cc2ccccc2)CC1	0.6	2.1	-11.0	-3.4	-6.4	-0.4
Cc1cc(NC(=O)c2cccc(S(=O)(=O)N3CCCCCC3)c2)n(-c2ccccn2)n1	0.2	-1.8	43.0*	-4.4	42.3	-4.5
COc1ccccc1S(=O)(=O)Cc1ccc(C(=O)NCCN2CCCCCC2)o1	1.9	4.6	-9.9	-1.6	3.1	50.4*
Cn1c(Cn2c(=O)sc3ccccc32)nnc1SCc1cccnc1	0.9	-3.6	11.2	3.9	10.1	9.5
CCn1c(C)nc2cc(C(=O)OCCC(F)(F)F)ccc21	2.9	-2.2	-39.9	8.4	0.6	2.5
O=C(C(Cc1ccccc1)N1C(=O)C2C3C=CC(C3)C2C1=O)N1CCCCCC1 (configuration not stated)	1.3	-2.0	34.5	-5.1	-4.6	-14.2
Cc1cc(C)c2c(=O)n(CC(=O)NCCCN3CCOCC3)sc2n1	1.8	5.2	13.7	2.4	6.3	11.7
O=C(NCc1ccc2c(c1)OCO2)C1CCN(c2ccc(S(=O)(=O)N3CCCC3)cc2)CC1	0.7	-0.7	-37.7	-6.5	-6.4	·
COc1ccc2c(c1)CCc1c(C(=O)NCc3ccc(F)cc3)noc1-2	-1.3	4.1	43.9*	-6.1	92.5*	-18.4
Cc1nn(CC(O)Cn2c3c(c4ccccc42)CCN(C)C3=O)c(C)c1Br (configuration not stated)	-4.8	6.7	1.7	-3.2	2.6	-2.6
C=CCNc1nc(C2(C)CC3(CC(C)(C)OC3=O)C(=O)O2)cs1 (configuration not stated)	-2.1	·	·	·	·	8.1
O=C(NCc1ccco1)C(Cc1ccccc1)N1C(=O)C2C3C=CC(C3)C2C1=O (configuration not stated)	4.8	0.0	-4.2	11.6	8.3	54.3*
O=C(Cc1ccc(-c2ccccc2)cc1)NCCN1CCOCC1	0.9	4.1	24.3*	0.4	10.3	-17.6
CN1CC2(Cc3c1ccc1ccccc31)C(=O)OC(C)(C)OC2=O	-0.3	-5.8	-36.0	-6.8	42.0*	-4.2
Nc1nncn1C(=O)c1ccccc1Cl	3.3	1.5	5.5	11.4	10.4	11.0
O=C1CC(c2ccco2)Cc2nc(N3CCc4ccccc4C3)ncc21 (configuration not stated)	21.2*	3.8	6.0	-5.7	9.5	14.0
COc1cc(OC)cc(C(=O)Nc2ncc3c(n2)CC(C)CC3=O)c1 (configuration not stated)	4.4	5.2	22.4*	11.3	17.0	-0.7
Cc1ccc2nc(SCc3nnc(-c4cccs4)o3)[nH]c2c1	-1.0	1.5	9.4	12.1	12.9	21.5
Cc1ccc2c(c1)CC1(CN2C)C(=O)OC2(CCCCC2)OC1=O	0.0	-2.5	2.3	8.2	6.7	-3.2
Cn1c(CN2CCOCC2)c(C#N)c2ccccc21	-4.8	2.1	1.3	6.5	-3.1	2.5
CCO/C=C/C(=O)N(C)CCC#N	1.7	3.7	7.4	7.3	9.3	3.1
CC1SC(=NC(=O)c2ccco2)NC1=O (configuration not stated)	0.2	7.2	10.8	3.5	13.9	-2.5
O=C(NCCN1CCOCC1)c1noc2c1CCc1ccccc1-2	0.8	4.0	19.9	29.6	90.1*	10.3
Cc1cc(C)cc(C(=O)n2cnnc2N)c1	-1.5	-2.2	8.6	13.7	65.5*	10.0
O=C(O)C1CCCCN1S(=O)(=O)c1cccc2nsnc12 (configuration not stated)	4.5	·	·	·	·	22.7
Cn1c(C(=O)NCCN2CCCCCC2)cc2c(=O)n(C)c3ccccc3c21	1.3	-0.5	10.3	69.5*	5.8	16.0
Cc1cc(C)c2c(=O)n(CC(=O)NCCCN3CCN(c4ccccc4F)CC3)sc2n1	3.5	6.9	13.6	6.4	9.7	65.2*
